± gives the standard deviation of the averaged measurements. Whole data set: some 25,000 sequences, median “ln(normalized median fluorescence intensity)” near 7.9, cut for the highest 2% near 11. Shown is part of a subset that was picked to be rich in the highest values.

This assay concerns PfAP2-I AP2 domain 3 (GST-tagged). As to the kind of experiment: gcPBM binding intensity (ln(normalized median fluorescence intensity)); higher = stronger DNA binding. In short, it runs like this:
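In this array assay, P. falciparum DNA-binding domains with a GST tag, expressed in E. coli, were applied for 1 h to primer-extended double-stranded 36-bp intergenic genomic probes and negative controls on an Agilent 4 × 180k array. Bound protein was visualised with Alexa488 anti-GST antibody at 488 nm. Binding intensity is the highest Masliner-normalised natural-log median intensity across replicate spots of either probe orientation.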
As for ATATATATATATATAGTGCAAATATCTTCTTTATAA, the “gcPBM binding intensity (ln)” value worked out at 10.4 ± 0.26.

Turning to ACATATAATAAAATAGTGCATTGTTAGTTTTATATA, the “gcPBM binding intensity (ln)” value was 10.4 ± 0.42.

In the case of “ATATATCAAGGGAGTGAATGTTATGCATATGAATAT [TGCATGCA_negctrl_site573]”, the “gcPBM binding intensity (ln)” value turned out to be 7.82 ± 0.83.

For the sequence “CCGTACAATTTTGTCACACATAAAATACTTATGTAT [CACACA_site4871]”, the “gcPBM binding intensity (ln)” value is 7.66 ± 0.51.

Take “TAAAACACTCATGGCACACATAAAACATTTTTATGA [CACACA_site3574]”: the “gcPBM binding intensity (ln)” value stood at 8.18 ± 0.24.

As for “AATATTTATATTTACACACACATAATACCTATATGT [CACACA_site6167]”, the “gcPBM binding intensity (ln)” value turned out to be 7.83 ± 0.42.

For the sequence “CATTTATATAAAGAATGTACACACAGAAATGCACAC [XGTACX_site4718]”, the “gcPBM binding intensity (ln)” value worked out at 10.2 ± 0.2.

For the sequence “AATATAAATAATTATACACACTTAATATATATATAC [CACACA_site5533]”, the “gcPBM binding intensity (ln)” value was determined as 7.9 ± 0.33.

Turning to “TTGTTCTTTTTTTTTTTATTTTTTAATTTGAAAAGA [CACACA_negctrl_site209]”, the “gcPBM binding intensity (ln)” value was 7.72 ± 0.5.

Regarding AATAAATACTAAATGGTGCAAAATTTTTTAACACTG, the “gcPBM binding intensity (ln)” value worked out at 10.8 ± 0.42.

With “ATTTCGTAATTTATATCACACACATATATATATAAT [CACACA_site9021]”, the “gcPBM binding intensity (ln)” value stood at 8.06 ± 0.53.

For “ATATATATATTTATAGTGCATTTATATTAAAATATC [GTGCAC_site9818]”, the “gcPBM binding intensity (ln)” value came to 10.54 ± 0.021.

As to ATATATATTATATAAGTGCATAATATTCTTTCTTTT, the “gcPBM binding intensity (ln)” value amounted to 10.5 ± 0.25.

On to “TTGTATTTCCTTAGGAGTACACATAAATAAGTAAAT [XGTACX_site6677]”, for which the “gcPBM binding intensity (ln)” value was 8.22 ± 0.092.

For TATATATATATAATTGTGCACATAATTTTAAACCAA, the “gcPBM binding intensity (ln)” value is 11.1 ± 0.13.

For “ATACGTGGGCAAAAAGTGCATATAATCAAAAAAAAA [GTGCAC_site9961]”, the “gcPBM binding intensity (ln)” value came to 10.4 ± 0.11.

Turning to “TTTTTTATTATATAATTGTATATAAAATTATAATTT [GTGCAC_negctrl_site733]”, the “gcPBM binding intensity (ln)” value is 7.67 ± 0.47.

For the sequence “AAAATAGCTGTATAGAGTACATATAAATAATGTTGT [XGTACX_site5692]”, the “gcPBM binding intensity (ln)” value stood at 7.57 ± 0.58.

Turning to “ACAAATTGTTAAAGGTGTACAATACATATATAAGAA [XGTACX_site4906]”, the “gcPBM binding intensity (ln)” value stood at 8.46 ± 0.56.

In the case of “ATAAATCCATGGGTAGTGCGCATTTTTTTTTTTTTT [GTGCAC_site9732]”, the “gcPBM binding intensity (ln)” value was 9.09 ± 0.41.

“TGGGAAAAAATATATGCACACCCCCCAAAAAAAAAA [CACACA_site8696]”: the “gcPBM binding intensity (ln)” value was 11.5 ± 0.52.

On to “TTTTTTTTTTTTTTTACACACTGCATACAAGAAAAA [CACACA_site5642]”, for which the “gcPBM binding intensity (ln)” value stood at 8.54 ± 0.66.

As for “ACATATTATTCAAGTGCACACTTTATATTTATGATT [CACACA_site3295]”, the “gcPBM binding intensity (ln)” value was 9.715 ± 0.035.

As to “TCCTTTTTACTACTAGTGCATTATTTACAAGGTCCG [GTGCAC_site9441]”, the “gcPBM binding intensity (ln)” value was 11.4 ± 0.68.

As to “AACTATTTTATTATATGTACTTACGAATTTATAAAA [XGTACX_site5262]”, the “gcPBM binding intensity (ln)” value was found to be 7.87 ± 0.35.

For TATTTATAAATATGTGTGCACAATTTATTTTATAAT, the “gcPBM binding intensity (ln)” value was determined as 11 ± 0.26.

For the sequence “AAAAAATATTATATATGTACATAATATTTTTTTTTT [XGTACX_site5909]”, the “gcPBM binding intensity (ln)” value came out at 7.47 ± 0.39.

With “TTTTTTTGTTGTTGTTGTACGATATTTTCCTTATCA [XGTACX_site2375]”, the “gcPBM binding intensity (ln)” value stood at 7.93 ± 0.54.

Regarding “ATATTTATAAATTGCACACAAATAATAACATTATAT [CACACA_site5322]”, the “gcPBM binding intensity (ln)” value is 8.68 ± 0.13.

Regarding “TTTTTAAAATATTTAACACACAATTATAATGCATAA [CACACA_site3932]”, the “gcPBM binding intensity (ln)” value turned out to be 8.885 ± 0.035.

“AATATTGTATATAATAAACACACAATATTAAAAATA [CACACA_site8262]”: the “gcPBM binding intensity (ln)” value was 7.57 ± 0.39.

With “TTAACTTTTTTATATGCACACATAAACAAGGATATA [CACACA_site8932]”, the “gcPBM binding intensity (ln)” value was 9.57 ± 0.3.

Turning to “TAATTAAATATTTCAGTGCATTATTTTATGATCCAT [GTGCAC_site9456]”, the “gcPBM binding intensity (ln)” value turned out to be 11.2 ± 0.76.

In the case of “ATTATTTGTTTAATGAGTACGAAGACAAATTTTACC [XGTACX_site5223]”, the “gcPBM binding intensity (ln)” value was 8.12 ± 0.49.

As for “AATATTTTATATGTAGTGCATTACTATAGGATTTAT [GTGCAC_site9424]”, the “gcPBM binding intensity (ln)” value was determined as 11.4 ± 0.74.

With “GAACATTTGAAATATGCACACATGTATAAACCTACA [CACACA_site2654]”, the “gcPBM binding intensity (ln)” value worked out at 8.7 ± 0.4.

Turning to “CTATTTAAAATATGAACACACATTATTTGTTTTAGA [CACACA_site2713]”, the “gcPBM binding intensity (ln)” value amounted to 7.42 ± 0.43.

With “CCATTATACACAATATGTACATATATATAATCATTT [XGTACX_site7942]”, the “gcPBM binding intensity (ln)” value turned out to be 8.04 ± 0.43.

Consider “TTTATTTATTAATACACACACACACCCCCACAAAAT [CACACA_site240]”, for which the “gcPBM binding intensity (ln)” value is 9.96 ± 0.2.

Regarding “GGTATTTTCACATATAGTACACAAAAATAAAATAAA [XGTACX_site2139]”, the “gcPBM binding intensity (ln)” value amounted to 8.48 ± 0.099.

For “TAATGGTGTTCATGTGGTACACTTTATAAATTGGCA [XGTACX_site729]”, the “gcPBM binding intensity (ln)” value came to 7.9 ± 0.47.

In the case of “ATAAATAAAAATACATGAACAGGTCAGGTTATTTTT [CACACA_negctrl_site1007]”, the “gcPBM binding intensity (ln)” value came out at 7.29 ± 0.61.

Regarding AAAGAATTATATAAGGTGCACGAATGTTTCTTTAAT, the “gcPBM binding intensity (ln)” value is 10.96 ± 0.035.

On to “ATATATATAATATGATGTACTATTTTGATAAAAAAT [XGTACX_site3975]”, for which the “gcPBM binding intensity (ln)” value amounted to 8.23 ± 0.54.

For the sequence “TTTACTTTTTTTTCTTGTACTCATACATACTATCAT [XGTACX_site4919]”, the “gcPBM binding intensity (ln)” value came to 7.84 ± 0.83.

As to “AATCTAATATAATGCACACATAAAAAAAAATCAAAC [CACACA_site3633]”, the “gcPBM binding intensity (ln)” value is 11.1 ± 0.94.

With “TGTAATATATGTATTGCACACCTATAACCATTATTT [CACACA_site8422]”, the “gcPBM binding intensity (ln)” value was 9.89 ± 0.3.

These data come from the supplement of paper PMC11417369.
